Measurements published in PubChem BioAssay AID2685 (National Center for Advancing Translational Sciences (NCATS), 2010).
Out of some 320,000 compounds screened, about 2,100 (0.66%) were called active. Not shown: some 53% with an inconclusive outcome. The call rests on the fitted dose curve; in most records, active means well fitted inhibition curve with a large enough effect in the signal ratio, with a control signal flat (not every such curve was filed as active); inconclusive means small, poorly fitted or top-dose-only effect, or effect the other way, or a change in a side signal; inactive means flat fitted curve, though single readings scatter; the % refers to the signal ratio. Shown is part of a subset that was picked to be rich in actives.
Potency means the concentration at half of the fitted maximal effect.

Assay: qHTS Assay for Lipid Storage Modulators in Drosophila S3 Cells;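 on cell number change: cells counted by Cell Tracker Red CMTPX staining in the red channel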; on lipid storage change, negative = inhibition: on the % scale 0 is the no-effect control and ±100 the full control effect
Details: BODIPY lipid droplet fluorescence, 18-24 h, cells fed with added oleic acid; cell number change: measured here: cell count max response; series mostly up to 46.1 µM; lipid storage change, negative = inhibition: at the top concentration
Method in brief: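 Drosophila S3 cells got compounds at several concentrations plus oleic acid (400 uM solution). Laser-scanning cytometry with 488 nm excitation read lipid droplets at 500-530 nm and cells at 575-640 nm. Percent activity was relative to 20 uM Triacsin C.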
With `O=C(CSc1ccc(C(F)(F)F)cc1[N+](=O)[O-])N1CCOCC1` the “lipid storage change, negative = inhibition” value was -21.4% (inactive) and the cell number change was -7.3%. For `CC(C)NC(=O)c1cc(-n2cnnc2)ccc1Cl`, the Potency was 25.9 µM (active) and the cell number change was -14.2%. With `O=C(c1ccccc1)N1CCN(C2CCCCCC2)CC1` the Potency was 25.9 µM (active) and the cell number change was -3.45%. In the case of `CCOC(=O)c1[nH]c(C)c(C(=O)OCCN2C(=O)c3ccccc3C2=O)c1C`, the “lipid storage change, negative = inhibition” value is reported as 7.23% (inactive) and the cell number change is reported as -20.4%. For `Cc1cc(Nc2ccc(Br)cc2)nc(-c2ccccc2O)n1`, the Potency was 1.16 µM (active) and the cell number change was 5.51%. In the case of `CCOc1ccc2c(c1)C(C)=CC(C)(C)N2S(=O)(=O)c1ccc(C)cc1`, the “lipid storage change, negative = inhibition” value is reported as 0.5% (inactive) and the cell number change is reported as -19.8%. With `O=C(CCNS(=O)(=O)c1ccccc1C(F)(F)F)N1CCN(C(c2ccccc2)c2ccccc2)CC1` the “lipid storage change, negative = inhibition” value was 23.5% (inactive) and the cell number change was 9.11%. For `Cc1cc(C)c(NC(=O)c2cc(C(=O)O)ccc2C(=O)O)c([N+](=O)[O-])c1`, the “lipid storage change, negative = inhibition” value was 2.67% (inactive) and the cell number change was 2.4%. With `O=C(Nc1ccccn1)c1ccc(Cl)c(S(=O)(=O)N2CCOCC2)c1` the “lipid storage change, negative = inhibition” value was -1.8% (inactive) and the cell number change was 13.7%. For `COc1ccc(CC(=O)Nc2c3c(nn2C(C)(C)C)CS(=O)(=O)C3)cc1OC`, the “lipid storage change, negative = inhibition” value was -9.19% (inactive) and the cell number change was 17%. In the case of `CC(=O)c1ccccn1`, the “lipid storage change, negative = inhibition” value is reported as 9.67% (inactive) and the cell number change is reported as 12.7%. For `Cc1nc2ccccn2c1C(=O)NNC(=O)Nc1ccccc1`, the “outcome” value was “inactive”. For `N#Cc1cc2c(nc1Cl)CCC2`, the “lipid storage change, negative = inhibition” value was 16.3% (inactive) and the cell number change was 0.397%. In the case of `Nc1c(C(=O)Nc2ccc(S(=O)(=O)N3CCCC3)cc2)sc2nc3cc4c(cc3cc12)CCC4`, the “lipid storage change, negative = inhibition” value is reported as -10.7% (inactive) and the cell number change is reported as 6.36%. In the case of `CCCN=CC1=C(O)CC(c2ccccc2)CC1=O` (stereo not drawn), the “lipid storage change, negative = inhibition” value is reported as 2.06% (inactive) and the cell number change is reported as 5.05%. With `O=C(N[C@H]1CC1c1ccccc1)c1ccc([N+](=O)[O-])cc1` (stereo partly drawn) the “lipid storage change, negative = inhibition” value was 3.34% (inactive) and the cell number change was -1.22%. In the case of `CC(NC(=O)C1CCCCC1)C(=O)NC1=NCCS1` (stereo not drawn), the Potency is reported as 20.6 µM (active) and the cell number change is reported as -6.79%. In the case of `O=C(NC1CCCCC1)c1cccnc1C(=O)O`, the “lipid storage change, negative = inhibition” value is reported as -6.71% (inactive) and the cell number change is reported as -11.4%. In the case of `COc1cccc(CNC(=O)N[C@@H](C)C(=O)O)c1`, the “lipid storage change, negative = inhibition” value is reported as -15.6% (inactive) and the cell number change is reported as 1.68%. In the case of `CCN1CCN(c2ccc(S(=O)(=O)N3CCCCC3)cc2NC(=O)c2ccc(F)cc2)CC1`, the “lipid storage change, negative = inhibition” value is reported as 16% (inactive). For `CCC(=O)c1ccc(OCC(=O)NNC(=O)c2cc(C)oc2C)cc1`, the cell number change was -5.72% and the lipid storage change, negative = inhibition was -5.26% [at 0.0737 µM] (inactive). For `CC12CN3CCN(CC(C3)C1(O)CN1CCCCC1)C2` (stereo not drawn), the “lipid storage change, negative = inhibition” value was -5.91% (inactive) and the cell number change was -4.02%. In the case of `COc1cccc(CNC(=O)c2ccc(C(=O)NCc3cccc(OC)c3)cc2)c1`, the “outcome” value is reported as “inactive”. For `COC(=O)[C@@H]1C[C@@]2(O)[C@@H](O)[C@@H](O)[C@@H](O)C[C@H]2N1CC(c1ccccc1)c1ccccc1`, the “lipid storage change, negative = inhibition” value was -0.438% (inactive). For `Cn1c(=O)[nH]c(=O)c2c1nc(SCCN1CCCCC1)n2Cc1ccccc1`, the “lipid storage change, negative = inhibition” value was 18.7% (inactive). With `O=c1[nH]c2ccccc2nc1C(Cl)c1ccccc1` (stereo not drawn) the “outcome” value was “inactive” and the cell number change was 23.2%. In the case of `COc1ccc(CSc2nnc(C)s2)cc1F`, the “lipid storage change, negative = inhibition” value is reported as 3.56% (inactive) and the cell number change is reported as 9.99%. For `CCC(C)Sc1ccc([C@H]2N[C@@](Cc3ccccc3)(C(=O)OC)[C@H]3C(=O)N(C)C(=O)[C@@H]23)cc1` (stereo partly drawn), the “lipid storage change, negative = inhibition” value was -6.01% (inactive) and the cell number change was 17.3%. For `CN(C)S(=O)(=O)Nc1ccccc1F`, the “lipid storage change, negative = inhibition” value was -12.4% (inactive) and the cell number change was -0.564%. With `Cc1ccccc1-n1nc(C)c2cc(C(=O)N3CCN(S(=O)(=O)c4ccc(Cl)cc4)CC3)sc21` the “lipid storage change, negative = inhibition” value was -0.0133% (inactive) and the cell number change was -4.24%. For `COc1ccc(-n2nc([N+](=O)[O-])c(=NCCc3ccc(C)cc3)n2O)cc1`, the “lipid storage change, negative = inhibition” value was -6.21% (inactive) and the cell number change was -0.674%. With `CN1CCN(CC(=O)c2cc(C(C)(C)C)c(O)c(C(C)(C)C)c2)CC1` the “outcome” value was “inactive” and the cell number change was 15.8%. For `Cc1ccc2nc(SCC(=O)Nc3ccc(Br)cc3)nc(=O)n2c1`, the “lipid storage change, negative = inhibition” value was -21.1% (inactive) and the cell number change was -15.9%. In the case of `CC1CCN(c2ccc(NC(=O)c3cccnc3)cc2)CC1`, the Potency is reported as 20.6 µM (active) and the cell number change is reported as -20.1%. For `COc1ccccc1-c1cc(C(=O)N2CCc3ccccc3C2)c2ccccc2n1`, the “lipid storage change, negative = inhibition” value was 12.1% (inactive) and the cell number change was -2.91%. For `O=C(Nc1nc2ccccc2s1)c1ccc([N+](=O)[O-])o1`, the “lipid storage change, negative = inhibition” value was -7.57% (inactive) and the cell number change was 24.1%. For `CCCCN(C(=O)CCC(=O)OCC(=O)NCc1ccccc1)c1c(N)n(CCC)c(=O)[nH]c1=O`, the “lipid storage change, negative = inhibition” value was -9.31% (inactive) and the cell number change was -13.8%. For `CC(C)(C)C1C/C(=C/c2ccco2)C(=O)/C(=C/c2ccco2)C1` (stereo not drawn), the Potency was 10.3 µM (active) and the cell number change was -6.47%. With `O=C(NC(Cc1ccccc1)C(=O)O)c1ccccc1` (stereo not drawn) the “lipid storage change, negative = inhibition” value was -0.615% (inactive) and the cell number change was -3.84%. For `CCOc1ccc(-n2cnnn2)cc1S(=O)(=O)NCCc1ccc(OC)c(OC)c1`, the “outcome” value was “inactive”. For `CC(Oc1ccccc1)c1nnc(SCC(=O)NC2CC2)n1C` (stereo not drawn), the “lipid storage change, negative = inhibition” value was -12.4% (inactive) and the cell number change was 17.8%. In the case of `COc1ccc(C(C)NC(=O)c2ccc([N+](=O)[O-])cc2)cc1OC` (stereo not drawn), the “lipid storage change, negative = inhibition” value is reported as 3% (inactive) and the cell number change is reported as 5.72%. In the case of `COC(=O)/C=C1/SC(=Nc2ccc(Cl)c(Cl)c2)NC1=O`, the “outcome” value is reported as “inactive” and the cell number change is reported as 7.13%. For `CCC1=Nc2ccccc2-c2nnc(SC)nc2O1`, the “outcome” value was “inactive”. For `CC(=O)N1N=C(c2ccc(NS(=O)(=O)c3ccccc3)cc2)CC1c1ccco1` (stereo not drawn), the Potency was 9.2 µM (active) and the cell number change was -11.6%. With `CS/C(=N/S(=O)(=O)c1ccc(C)cc1)c1ccccc1` the “lipid storage change, negative = inhibition” value was 19.1% (inactive) and the cell number change was -26.1%. For `COc1ccc(S(=O)(=O)N2CCOC2CNC(=O)C(=O)NCc2ccncc2)cc1` (stereo not drawn), the “outcome” value was “inactive” and the cell number change was -15.1%. For `O=C(c1ccccc1)N1CCN(CC(O)COC2CCCCC2)CC1` (stereo not drawn), the “lipid storage change, negative = inhibition” value was 0.0284% (inactive) and the cell number change was 4.36%. For `O=C(Nc1cccc(C(F)(F)F)c1)c1sc(Cl)nc1C(F)(F)F`, the Potency was 10.3 µM (active) and the cell number change was -10.2%. In the case of `O=C(c1ccc(C(F)(F)F)cc1)C1CCCN(Cc2cccn2-c2ncccn2)C1` (stereo not drawn), the “lipid storage change, negative = inhibition” value is reported as 17.2% (inactive) and the cell number change is reported as 20.4%.
